In PubChem BioAssay (NCATS) one finds Potency data, which are given here for 11 molecules.

Results filed as inconclusive are left out. A call without a number means that no potency is given here. The source made the active and inactive calls. Calls come from the whole dose curve; as a rule, active = well fitted inhibition curve with a large enough effect; inconclusive = small, poorly fitted or top-dose-only effect; inactive = flat fitted curve, though single readings scatter.
Potency is the fitted concentration of half-maximal effect.

Voltage-gated inwardly rectifying potassium channel KCNH2 (Homo sapiens), sequence (Q12809 whole entry, looked up): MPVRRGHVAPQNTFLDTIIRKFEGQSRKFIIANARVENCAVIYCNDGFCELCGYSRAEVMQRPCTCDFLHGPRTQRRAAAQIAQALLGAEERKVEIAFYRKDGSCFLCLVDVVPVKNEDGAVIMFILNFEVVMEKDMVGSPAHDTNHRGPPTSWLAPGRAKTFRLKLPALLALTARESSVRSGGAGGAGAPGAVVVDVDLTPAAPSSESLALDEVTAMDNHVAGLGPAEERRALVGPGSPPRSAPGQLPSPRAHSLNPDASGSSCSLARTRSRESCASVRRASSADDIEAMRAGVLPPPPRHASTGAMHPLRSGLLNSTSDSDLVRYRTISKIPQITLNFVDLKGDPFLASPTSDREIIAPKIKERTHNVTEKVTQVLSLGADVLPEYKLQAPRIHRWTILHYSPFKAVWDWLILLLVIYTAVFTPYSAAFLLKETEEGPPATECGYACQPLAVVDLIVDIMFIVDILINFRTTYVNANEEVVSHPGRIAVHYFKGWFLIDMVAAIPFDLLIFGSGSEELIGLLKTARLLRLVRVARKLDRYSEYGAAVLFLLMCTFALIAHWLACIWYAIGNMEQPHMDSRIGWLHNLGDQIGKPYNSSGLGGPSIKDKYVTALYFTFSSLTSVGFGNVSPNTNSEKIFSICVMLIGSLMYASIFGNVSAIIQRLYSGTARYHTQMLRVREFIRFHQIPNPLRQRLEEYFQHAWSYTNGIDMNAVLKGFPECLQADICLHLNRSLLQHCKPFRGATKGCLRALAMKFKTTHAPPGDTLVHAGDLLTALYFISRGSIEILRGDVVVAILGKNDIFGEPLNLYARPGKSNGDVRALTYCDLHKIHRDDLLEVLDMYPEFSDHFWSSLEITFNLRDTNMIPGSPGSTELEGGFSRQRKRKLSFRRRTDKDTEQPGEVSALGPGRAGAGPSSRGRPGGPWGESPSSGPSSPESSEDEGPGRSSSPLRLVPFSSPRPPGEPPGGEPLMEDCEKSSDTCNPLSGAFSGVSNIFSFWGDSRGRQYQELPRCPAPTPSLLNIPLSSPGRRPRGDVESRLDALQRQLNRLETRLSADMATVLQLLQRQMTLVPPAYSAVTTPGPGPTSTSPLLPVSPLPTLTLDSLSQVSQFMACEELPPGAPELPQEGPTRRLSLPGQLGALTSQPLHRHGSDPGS

This assay concerns the target Voltage-gated inwardly rectifying potassium channel KCNH2 (Homo sapiens) (UniProt Q12809). The experiment in a line: qHTS Assay for Small Molecule Inhibitors of the Human hERG Channel Activity (AID 588834).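 Note: lower thallium flux fluorescence means stronger hERG block; nearly all actives have a fitted effect of over 50% in size.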 The note with it: U2OS BacMam hERG, FluxOR thallium flux fluorescence; series mostly up to 46.1 µM. The essentials: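 hERG block measured as reduced thallium-dye (FluxOR) fluorescence after stimulation buffer addition, read over 2 min. Cells were hERG-BacMam-transduced U2OS exposed to compound ~10 min […]; concentration-response fitted with Hill equation for AC50.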
(In general: Quantitative high-throughput screening tests each substance at several concentrations.)
Turning to `CC(=O)OCC1=C(C(=O)O)N2C(=O)[C@@H](NC(=O)Cc3ccccc3)[C@H]2SC1`, the Potency result was “inactive”.
As for `C[C@@H]1C/C=C/C=C/C=C/C=C/[C@H](O[C@@H]2O[C@H](C)[C@@H](O)[C@H](N)[C@@H]2O)C[C@@H]2O[C@](O)(C[C@@H](O)C[C@H]3O[C@@H]3/C=C/C(=O)O1)C[C@H](O)[C@H]2C(=O)O`, the Potency entry is “inactive”.
Under `CCCCCCCCCCCCCCCCCCOCC(COP(=O)([O-])OCC[N+](C)(C)C)OC` (stereo unspecified) stands “inactive”.
With `C[N@+]12CCCC[C@@H]1CCC(=C(c1cccs1)c1cccs1)C2`, the Potency is 2240 nM (active).
Turning to `CC(=O)[C@@]1(O)CC[C@H]2[C@@H]3C=C(Cl)C4=CC(=O)[C@@H]5C[C@@H]5[C@]4(C)[C@H]3CC[C@@]21C`, the Potency result is “inactive”.
Turning to `C[C@@H]1C[C@H]2[C@@H]3CCC4=CC(=O)C=C[C@]4(C)[C@@]3(F)[C@@H](O)C[C@]2(C)[C@@]1(O)C(=O)COC(=O)c1cccc(S(=O)(=O)O)c1`, the Potency entry was “inactive”.
Next, `C[C@@H](O)[C@H]1C(=O)N2C(C(=O)[O-])=C(SC3Cn4cnc[n+]4C3)[C@H](C)[C@H]12` (stereo partly specified): “inactive”.
Next, `CO[C@H]1C[C@H](O[C@@H]2/C(C)=C/C[C@@H]3C[C@@H](C[C@]4(CC[C@H](C)[C@@H](C5CCCCC5)O4)O3)OC(=O)[C@@H]3C=C(C)/C(=N/O)[C@H]4OC/C(=C\C=C\[C@@H]2C)[C@]43O)O[C@@H](C)[C@@H]1O`: “inactive”; `C=C1CC[C@H](O)CC1=C/C=C1\CCC[C@]2(C)[C@@H]([C@H](C)CCCC(C)(C)O)CC[C@@H]12`: “inactive”.
With `CC(C)=CCC/C(C)=C/CC/C(C)=C/CC/C(C)=C/CC1=C(C)C(=O)c2ccccc2C1=O`, the Potency entry is “inactive”.
Under `CC(C)C[C@@H](NC(=O)[C@@H](O)[C@H](N)Cc1ccccc1)C(=O)O` stands “inactive”.
